Assay outcomes deposited in PubChem by National Center for Advancing Translational Sciences (NCATS).
TRHR enhancer: allosterically enhances the human TRH receptor. P34981. TRHR cells, fluo-8 calcium fluorescence, EC20 TRH enhancement. enhancement, % at 2 µM. 360,000 tested, 0.66% active. AID 493056; in the data active means enhancement above about 30%; further: 0% is about no effect
Target sequence (P34981 whole entry, looked up): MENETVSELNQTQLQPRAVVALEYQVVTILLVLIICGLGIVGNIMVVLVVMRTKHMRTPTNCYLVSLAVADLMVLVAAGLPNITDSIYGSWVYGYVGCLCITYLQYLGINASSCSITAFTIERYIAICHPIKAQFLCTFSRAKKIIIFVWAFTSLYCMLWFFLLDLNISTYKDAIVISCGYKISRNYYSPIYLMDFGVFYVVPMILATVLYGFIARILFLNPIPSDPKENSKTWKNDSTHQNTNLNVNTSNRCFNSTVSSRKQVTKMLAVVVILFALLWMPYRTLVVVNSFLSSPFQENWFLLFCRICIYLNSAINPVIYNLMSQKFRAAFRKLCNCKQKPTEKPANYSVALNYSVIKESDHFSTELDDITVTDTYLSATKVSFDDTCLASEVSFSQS
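Enhancer read-out: after compound pinning and an initial kinetic agonist-mode read, an EC20 of TRH (10 nM final) was injected and fluo-8 calcium signal (Ex 480/Em 530) followed at 1 s/cycle for 100 cycles in TRHR-expressing cells.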
D1 agonist: activates the human D1 dopamine receptor; P21728; HEK293 T-REx D1 cells, calcium flux, agonist mode; activation, % at 2 µM; 360,000 tested, 1% active; further: 0% is about no effect
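Inducible HEK293 T-REx D1 cells, force-coupled to calcium signalling, were plated at 4000 cells/well with tetracycline and held overnight at 30 C. After no-wash calcium dye loading, compound-evoked calcium rise over 180 s flagged agonists.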
D1 antag: human D1 dopamine receptor antagonism; P21728; HEK293 TREx D1 cells, calcium flux, dopamine EC80; stronger effect = lower value; activity change, negative = inhibition, % at 10 µM; 360,000 tested, 3.2% active; AID 504652; in the data active means activity change below about -30%; further: on the % scale 0 is the no-effect control and ±100 the full control effect
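Tetracycline-induced HEK293 T-REx cells with force-coupled D1 receptor were loaded with a no-wash calcium dye. Compound was added after a 10 s baseline and read kinetically for 180 s; EC80 dopamine was then added and calcium flux followed another 180 s.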
D1 potentiator: human D1 dopamine receptor positive modulation; P21728; HEK293 TREx D1 cells, calcium flux, dopamine EC20 potentiation; potentiation, % at 10 µM; 360,000 tested, 0.036% active; in the data active means potentiation above about 30%; further: 0% is about no effect
TRHR agonist: activates the human TRH receptor; 360,000 tested, 0.18% active; activation, % at 2 µM; TRHR cells, calcium flux fluo-8, FDSS agonist mode; P34981; further: 0% is about no effect
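TRHR-expressing cells, plated overnight in medium with 10% serum, were loaded with fluo-8 calcium dye at room temperature. After a 10 s baseline, library compound was pin-added and calcium release was recorded kinetically (ex 480/em 530) as agonist response.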
Numbers without * were called inactive; / = no result given. Shown are actives, neighbours in structure and some others; about 4.7% of the full set was active somewhere. Unless noted, no stated cut-off is given here; in the data, active means activation above about 30%; inactive means the rest.

SMILES	TRHR enhancer	D1 agonist	D1 antag	D1 potentiator	TRHR agonist
Cc1ccc(NC(=O)CCCN2C(=O)COc3ccc(C)cc32)c(C)c1	18.6	14.5	1.3	-2.5	-0.8
Oc1ccc(-c2csc(Nc3ccccn3)n2)cc1	-4.5	2.2	-79.3*	-19.9	0.0
O=c1cc(O)c2c(=O)n(-c3ccccc3)c3c(c2o1)CCCCC3	-3.5	-0.3	7.8	-0.8	0.1
O=C(Nc1ccnn1C1CCN(Cc2ccc(C#CCCO)cc2)CC1)c1cccc(F)c1	2.0	4.6	-4.4	-7.8	0.4
COC(=O)c1cc(S(=O)(=O)N2CCN(c3ccc(OC)cc3)CC2)c[nH]1	-0.2	6.8	0.7	-3.2	0.1
O=C(Cc1csc(-c2ccc(F)cc2)n1)Nc1cccc(S(=O)(=O)NC2=NCCC2)c1	8.1	0.8	-30.3*	-15.4	0.1
COc1cccc(CNC(=O)c2cc3oc4ccccc4c3n2C)c1OC	12.6	2.9	-31.9*	-9.7	1.1
CCN1C(=O)C(O)(CC(=O)c2c(C)coc2C)c2ccccc21 (stereo not drawn)	-3.5	0.4	-45.0*	-1.0	-0.4
O=C(CSc1nnc(-c2ccncc2)o1)Nc1ccccc1Cl	-1.4	2.1	-3.3	6.4	0.7
O=C(Nc1nc2ccccc2[nH]1)c1cccc(F)c1	-2.1	1.2	7.7	6.4	0.6
CCCc1ccc(-c2cc(NC(=O)CSc3n[nH]c(N)n3)n(-c3ccccc3)n2)cc1	0.6	32.9*	0.9	4.3	-1.0
Cc1ccc2c(c1)N(C(=O)CCC(=O)NCCN1CCOCC1)CC(C)O2 (stereo not drawn)	-3.3	0.4	-36.3*	-5.2	-0.1
CC(Sc1nnc(N)s1)C(=O)Nc1nccs1 (stereo not drawn)	-1.0	1.3	-11.4	-3.1	0.0
S=c1sc2c(Cl)ncnc2n1-c1ccccc1	-2.0	2.4	-44.1*	-12.2	1.7
COc1ccc2c(c1OC)CN1CCc3cc4c(cc3[C@@H]1[C@@H]2O)OCO4	-4.0	-1.7	-66.1*	-11.8	0.1
Cc1cc(C(=O)NCc2cccc(Br)c2)c2c(C)nn(-c3ccccc3)c2n1	-5.7	6.1	-4.5	1.9	2.1
COc1ccc(N(CC(=O)Nc2c(C)n(C)n(-c3ccccc3)c2=O)S(=O)(=O)c2ccc(F)cc2)cc1	-1.6	3.0	8.0	-2.5	0.1
Clc1ccc(OCCCCN2CCCCC2)cc1	-2.4	25.6	-38.7*	-4.7	-0.4
CCc1ccc(N(C(=O)c2snc(C(N)=O)c2N)C(C(=O)NCC2CCCO2)c2cccs2)cc1 (stereo not drawn)	-4.6	-1.3	24.5	-1.4	-0.4
COc1ccc(Cl)cc1N1CCN(CCNC(=O)Nc2ccccc2C)CC1	-3.5	7.9	-14.8	-9.6	0.2
COCCOC(=O)c1c(NC(=O)CNc2ccc(C)c(F)c2)sc(C(N)=O)c1C	-5.0	2.7	6.9	1.2	0.3
O=S(=O)(c1ccc2ccccc2c1)N1CCN=C1SCc1cccnc1	-9.3	3.2	-33.5*	-2.1	-0.4
O=C(NC1CCCCC1)c1ccc(CSc2nc3cccnc3n2Cc2cccc(F)c2)cc1	-13.3	0.1	-9.7	-2.9	0.2
CCC(=O)N1CCc2cc(S(=O)(=O)NC(CC(C)C)C(=O)NCc3cccc(OC)c3)ccc21 (stereo not drawn)	-7.0	0.6	7.8	0.2	-0.9
CN(C)CCCN(C(=O)c1ccc(C(=O)c2ccccc2)cc1)c1nc2c(F)cccc2s1	1.8	8.6	-7.5	0.0	0.4
SMILES	TRHR enhancer	D1 agonist	D1 antag	D1 potentiator	TRHR agonist
Cc1nn(-c2ccccc2)c(C)c1NC(=O)COC(=O)c1ccccc1OC(F)F	-0.4	3.3	-11.7	-6.0	0.4
N#C/C(=C(/O)CN1C(=O)c2ccccc2C1=O)c1nc2ccccc2[nH]1	-0.9	2.8	-22.3	-0.9	-0.5
O=C(N=c1ccn(-c2nc3ccccc3nc2NS(=O)(=O)c2ccc(Cl)cc2)cc1)c1cccs1	1.1	2.7	6.2	-1.6	3.1
NC(=O)c1ccc[n+](Cc2ccc(-c3ccccc3)cc2)c1	17.6	1.9	-8.5	10.2	0.6
Cc1nnc(SCC(=O)NCC2COc3ccccc3O2)s1 (stereo not drawn)	2.9	-0.3	-30.9*	-3.6	-0.2
COc1ccc(C)cc1NC(=O)C(OC(=O)CNC(=O)c1ccccc1)c1ccccc1 (stereo not drawn)	-1.2	3.6	18.3	-6.1	-0.9
Cc1cc(C)cc(OCC(=O)NCc2nc(-c3ccccc3)no2)c1	-2.2	26.4	-58.0*	-2.7	-0.8
N#Cc1sc2nc(-c3cccs3)cc(-c3ccc(Cl)cc3)c2c1N	1.4	5.1	-31.8*	-8.4	1.8
O=C(OCc1cc(=O)n2nc(-c3cccs3)sc2n1)c1ccccc1Cl	1.0	2.5	12.2	-6.2	0.4
CC(C)C[C@@H](CO)N1CCN(CC(C)C)CCC1=O	4.3	-1.0	-7.2	-2.7	0.3
Cc1cccc(CN2C(=O)c3ccccc3S(=O)(=O)c3ccc(C(=O)NC4CCCCC4)cc32)c1	-2.7	5.3	-4.2	0.5	0.8
Cc1occc(=O)c1OC(=O)Nc1ccc(Cl)c(Cl)c1	-0.1	12.6	-47.3*	-19.7	1.3
CC1CCCN(S(=O)(=O)c2ccc(NC(=O)C3CCN(C(=O)C(C)(C)C)CC3)cc2)C1 (stereo not drawn)	9.3	7.5	-5.5	-3.5	2.2
O=S(=O)(NCC(c1ccco1)N1CCN(c2ccccc2F)CC1)c1ccc(F)cc1 (stereo not drawn)	-0.8	-0.7	-0.8	-10.0	-0.4
COC(=O)c1cc2occc2n1CC(=O)Nc1cccc(SC)c1	4.0	3.8	-18.2	2.0	0.0
O=C(COCc1cc(-c2ccc(F)cc2)on1)Nc1cc(Cl)ccc1O	-6.8	17.4	-36.6*	0.8	0.6
Cc1ccc(Nc2nc3nonc3nc2Nc2cccc(C(F)(F)F)c2)cc1Cl	-10.8	14.4	-35.0*	-3.4	5.1
CCOc1ncccc1C(=O)OCC(=O)NCCc1ccccc1	30.9*	0.8	-0.3	0.0	0.0
CCOC(=O)c1cccc(NS(=O)(=O)c2cc3[nH]c(=O)c(=O)[nH]c3cc2C)c1	45.6*	-1.5	2.3	3.4	0.1
CN(C)S(=O)(=O)c1cccc(NC(=O)Cc2ccc(Cl)cc2)c1	-3.1	20.8	-31.9*	-6.2	0.3
CCOc1ccc2nc(SCC(=O)NCc3ccc(S(N)(=O)=O)cc3)sc2c1	2.6	2.1	-14.0	-4.1	1.2
COc1ccc(C2(O)CCN(CCCCOc3ccccc3)CC2)cc1	2.8	36.1*	-18.3	-17.1	0.1
COc1cc(/C=C2\SC(=Nc3ccc(O)cc3)NC2=O)cc(OC)c1O	2.7	16.7	-6.8	-2.0	44.2*
COc1ccc(OCc2n(CC(=O)OC3CC(C)CCC3C(C)C)c3ccccc3[n+]2C)cc1 (stereo not drawn)	-4.3	33.8*	20.0	-9.7	1.5
